Reference: article PMC4552634, “A New Set of Chemical Starting Points with Plasmodium falciparum Transmission-Blocking Potential for Antimalarial Drug Discovery” (PLoS ONE, 2015)
Read-outs that look alike come from different tables or passages of the source. The whole screen tested about 13,000 compounds, of which about 3,200 (25%) showed an effect of 50% or more. This is one part of the list.

Tested on: P. falciparum stage V gametocytes
Set-up: BacTiter-Glo ATP luminescence viability of purified stage V gametocytes in 384-well plates, per cent inhibition versus DMSO
Details: 48 h, 5 µM, inhibitor

Row | Structure (SMILES) | % Inhibition [%] | % Inhibition (% Inhibition) [%]
1 | CC1(C)CC(NCCCCCCCOc2ccc(OCc3ccccc3)cc2)CC(C)(C)N1 [TCMDC-138958] | 104 | –
2 | CC[C@H](C)CNC(=O)c1cncc(-c2ccc(CNC3CCCC3)cc2)c1 [TCMDC-134232] | 8.826 | –
3 | Cc1cc(Nc2nc(NCc3cccnc3)nc3ccccc23)n[nH]1 [TCMDC-135161] | 33.23 | –
4 | Cn1ncc2c3c(CCN4CCC(NCc5cc6c(cn5)OCCO6)CC4)c(Cl)cnc3ccc21 [TCMDC-136008] | 9.388 | –
5 | O=C(NC1CC1)c1cnc(N2CCC(Oc3ccc(Cl)cc3)CC2)c(Cl)c1 [TCMDC-134040] | 28.34 | –
6 | C=CC(=O)Nc1ccc(Cl)cc1C(O)c1ccccc1 (stereo not drawn) [TCMDC-131787] | 1.536 | –
7 | CCc1nnc2sc(-c3cccc(NC(=O)c4ccc(C)c([N+](=O)[O-])c4)c3)nn12 [TCMDC-125124] | -17.45 | –
8 | O=C(NC1CCN(c2ccnc3cc(Cl)ccc23)C1)c1ccc(F)cc1F (stereo not drawn) [TCMDC-133659] | 10.53 | –
9 | CCN(CC)CCN(Cc1ccc(-c2ccc(C(F)(F)F)cc2)cc1)C(=O)Cn1cc(Cc2cnn(C)c2)c(=O)nc1/C=C/c1cccc(F)c1F [TCMDC-140964] | 99.53 | –
10 | COc1cc(Cc2cnc(N)nc2N)c2c(c1OC)OC(C)(C)C=C2 [TCMDC-138038] | -2.785 | –
11 | CCCCCCNC(=O)C(N)CCCC(N)C(=O)NCCCCCC (stereo not drawn) [TCMDC-131401] | 16.24 | –
12 | O=C(NCc1ccc(Cl)c(Cl)c1)c1ccc(C2CCN(Cc3ccc4nc[nH]c4c3)CC2)cc1 [TCMDC-133069] | -61.63 | –
13 | CN1CCN(CCCN(Cc2cccc(-c3ccc(CNC4CCCC4)cc3)c2)C(=O)/C=C/c2ccccc2)CC1 [TCMDC-140544] | 99.25 | –
14 | Fc1ccc2[nH]c(-c3ccc(-c4ccc(CN5CCC(CCN6CCCCC6)CC5)cc4)cc3)nc2c1 [TCMDC-133924] | 105.4 | –
15 | Cc1ccc(/C=C/C(=O)NC2CCC(CN3CCC(c4c[nH]c5ccccc45)CC3)CC2)cc1C (stereo not drawn) [TCMDC-139760] | – | 36.59
16 | Cc1cc([N+](=O)[O-])ccc1N1CCN(CCCCNC(=O)c2ccc(NC(=O)c3ccc(Cl)cc3)cc2)CC1 [TCMDC-138261] | 16.06 | –
17 | CC(=O)Nc1nc(C)c(-c2csc(Nc3ccc(Cl)cc3)n2)s1 [TCMDC-123995] | -35.56 | –
18 | O=C(Nc1cccc(-c2ccc(-c3nc4cc(F)ccc4[nH]3)s2)c1)c1cccnc1 [TCMDC-136931] | -7.86 | –
19 | Cc1cc(N[C@@H](Cc2ccccc2)C(=O)Nc2ccccc2)nc(NCCc2ccccn2)n1 [TCMDC-134749] | 53.15 | –
20 | COc1ccc(Oc2cnc(N)nc2N)c(C(C)C)c1 [TCMDC-132471] | -12.02 | –
21 | COc1ccc2nccc(N3CCC(O)(CCNCc4ccc5c(n4)NC(=O)CO5)CC3)c2n1 [TCMDC-134564] | -10.39 | –
22 | CCN1CCN(Cc2ccc(-c3ccc(NS(=O)(=O)c4cccc5cccnc45)cc3)cc2)CC1 [TCMDC-136479] | -5.672 | –

Row | Structure (SMILES) | % Inhibition [%] | % Inhibition (% Inhibition) [%]
23 | Cc1cccc(Cn2c(C(N)=O)nn(-c3ccc([N+](=O)[O-])cc3C#N)c2=S)c1 [TCMDC-134720] | 78.61 | –
24 | N#CC1(CCCNCCc2ccc(O)cc2)CCCc2c(O)cccc21 (stereo not drawn) [TCMDC-137732] | -11.73 | –
25 | Cc1cc(-c2cccc(CNC3CCN(C)CC3)c2)ccc1S(=O)(=O)NC1CCC1 [TCMDC-132380] | 72.06 | –
26 | Cc1nc(-c2ccc3c(c2)CCN(CCC2CCC(NC(=O)c4cc5cccc(Cl)c5[nH]4)CC2)CC3)no1 (stereo not drawn) [TCMDC-140071] | -33.37 | –
27 | CCCCc1ccc2[nH]cc(C3=CCN(C)CC3)c2c1Br [TCMDC-138963] | 18.47 | –
28 | Cn1ncc2c3c(CCN4CCC(NCc5ccc6c(c5)NC(=O)CO6)CC4)c(Cl)cnc3ccc21 [TCMDC-136023] | 91.21 | –
29 | OC1(CNCc2ccccc2)CCN(CCc2c[nH]c3ccc(F)cc23)CC1 [TCMDC-131975] | 35.49 | –
30 | O[C@@H](c1cc(C(F)(F)F)nc2c(C(F)(F)F)cccc12)[C@H]1CCCCN1 [TCMDC-124288] | 25.8 | –
31 | O=C(Nc1nc2cc(S(=O)(=O)NCCc3ccc(F)cc3)ccc2n1CCCn1ccnc1)c1ccc(Cl)cc1 [TCMDC-141626] | 16.98 | –
32 | Cc1ccc(C)c(C=CC(=O)NC2CCC(CN3CCC(c4c[nH]c5ccccc45)CC3)CC2)c1 (stereo not drawn) [TCMDC-139904] | – | 66.94
33 | Cc1cccc2nc(-c3ccc(-c4cccc(CN5CCC(CCN6CCCCC6)CC5)c4)s3)[nH]c12.O=C(O)C(F)(F)F [TCMDC-133923] | 107.3 | –
34 | COc1cc(F)c2ncc(Cl)c(CCN3CCC(NCc4ccc5c(n4)NC(=O)CS5)CC3)c2c1 [TCMDC-134318] | 94.95 | –
35 | O=C(Nc1ccc(-c2ccccc2)cc1)Nc1cccc(Cn2ncc(N3CCCNCC3)c(Cl)c2=O)c1 [TCMDC-141923] | 12.88 | –
36 | Nc1c(Cl)cc(C(O)CNCCCCCOCCc2ccc3occc3c2)cc1Cl (stereo not drawn) [TCMDC-132085] | 27.47 | –
37 | Cc1cc(=O)[nH]c(-n2nc(C)cc2NC(=O)C2(c3ccc(Cl)cc3)CCCC2)n1 [TCMDC-124943] | 43.65 | –
38 | CC(C)CCN1CCCN(Cc2ccc(C(=O)Nc3ccc(C(C)(C)C)cc3)cc2)CC1 [TCMDC-136444] | 35.23 | –
39 | NC(=O)COc1c(C2CCN(CCN3CCC(CNC(=O)c4ccc(-c5ccc(C(F)(F)F)cc5)cc4)CC3)CC2)ccc2c1CCCC2 [TCMDC-134308] | 93.17 | –
40 | COc1ccc(-c2ccc(NC(=O)c3ccc(C#N)cc3)cc2)cc1CN1CCN(C)CC1 [TCMDC-133336] | -18.08 | –
41 | OC(CNc1ccnc(Nc2cccc(Cl)c2)n1)c1cccc(C(F)(F)F)c1 (stereo not drawn) [TCMDC-136586] | -39.19 | –
42 | CN1CCC(N2CCC(Oc3cccc(C(=O)NCCCC4CCCC4)c3)CC2)CC1 [TCMDC-124677] | 58.06 | –
43 | Cc1ccc(C)c(C=CC(=O)NC2CCC(CN3CCC(c4c[nH]c5ccccc45)CC3)CC2)c1 (stereo not drawn) [TCMDC-139916] | – | -2.713
44 | Cc1ccc(/C=C/C(=O)NC2CCC(CN3CCC(c4c[nH]c5ccccc45)CC3)CC2)cc1 (stereo not drawn) [TCMDC-139717] | – | 80.48

Row | Structure (SMILES) | % Inhibition [%] | % Inhibition (% Inhibition) [%]
45 | COc1ccc(CC2(c3ccc(F)cc3)N=C(N)N(CCCc3ccc4c(c3)OCO4)C2=O)cc1 (stereo not drawn) [TCMDC-136540] | -15.69 | –
46 | Cc1[nH]c2ccc(-c3ccc(OC(F)(F)F)cc3)cc2c(=O)c1C#N [TCMDC-136129] | 23.98 | –
47 | Cc1cccc2nc(-c3ccc(-c4ccc(CN5CCC(C(N)=O)CC5)cc4)cc3)[nH]c12.O=C(O)C(F)(F)F [TCMDC-132688] | 10.12 | –
48 | CC(C)(C)N1CCC(N(Cc2ccc(-c3ccc(C(F)(F)F)cc3)cc2)C(=O)Cn2c(CCc3cccc(F)c3F)cc(=O)c3cccnc32)CC1 [TCMDC-136011] | 120.6 | –
49 | Cc1ccc(Oc2ccc(CNc3nc(Nc4cccc(F)c4)nc(Nc4cccc(F)c4)n3)cc2)cc1 [TCMDC-135138] | 50.43 | –
50 | COc1ccc(S(=O)(=O)NCCC2CCN(CCCCCNC(=O)C=Cc3ccc(Cl)c(Cl)c3)CC2)cc1 [TCMDC-139584] | 28.62 | –
51 | Cc1cc(OCCCn2ccnc2)ccc1-c1csc(NC(N)=NCc2ccccc2)n1 [TCMDC-138931] | 31.69 | –
52 | Cc1cccc(CNc2nc(C)cc(N[C@@H](Cc3ccccc3)C(=O)NCCc3ccccc3)n2)c1 [TCMDC-134889] | -24.79 | –
53 | Cc1nc(N)nc(N)c1OCCCCOc1ccccc1 [TCMDC-131353] | -22.41 | –
54 | CCCCCCCCCC(=O)NCC1CC(Br)=NO1 (stereo not drawn) [TCMDC-137735] | 4.616 | –
55 | O=C(Nc1ccc(-c2cccc(-c3nc4ccc(F)cc4[nH]3)c2)cc1)c1cnn2cccnc12 [TCMDC-136864] | -12.66 | –
56 | C[C@@H](Nc1nc(NCc2ccccc2)c2sccc2n1)c1ccccc1 [TCMDC-136500] | -1.002 | –
57 | CC(=O)Nc1nc(C(=O)Nc2cccc(-c3cccc(-c4nc5c(C)cccc5[nH]4)c3)c2)cs1 [TCMDC-137130] | -6.466 | –
58 | COc1ccc(C(=O)C2CCN(CCCCNC(=O)c3ccc(NC(=O)c4cc(Cl)cc(Cl)c4)cc3)CC2)cc1 [TCMDC-138228] | -14.09 | –
59 | Cc1ccc(/C=C/C(=O)NC2CCC(CN3CCC(c4c[nH]c5ccccc45)CC3)CC2)cc1 (stereo not drawn) [TCMDC-139702] | – | 110
60 | CN(C)CCN(Cc1ccccc1-c1ccc(CNCCc2ccccc2)cc1)C(=O)c1ccccc1 [TCMDC-140532] | 112.9 | –
61 | Cc1ccc(Nc2nccc(Nc3ccc4c(C)[nH]nc4c3)n2)cc1F [TCMDC-138542] | -63.2 | –
62 | Cc1cccc2[nH]c(-c3cccc(-c4ccc(NC(=O)CN5CCN(C)CC5)cc4)c3)nc12 [TCMDC-136983] | 81.12 | –
63 | CCN(CC)CCN(CCCc1ccc(-c2ccc(C(F)(F)F)cc2)cc1)C(=O)Cn1c(CCc2cccc(F)c2F)nc(=O)c2ccccc21 [TCMDC-141253] | 67.3 | –
64 | C=CCOc1cccc2c1CCN(CCN1CCC(NC(=O)c3ccc(-c4ccc(Cl)cc4)cc3)CC1)C2 [TCMDC-135633] | -61.81 | –
65 | Cc1onc(-c2ccccc2)c1C(=O)Nc1nc(-c2ccccn2)nc2ccsc12 [TCMDC-135272] | -61.64 | –
66 | Cc1cc(Nc2ccc(O)cc2)nc2cccc(O)c12 [TCMDC-124414] | -26.97 | –
